Data reported in PubChem BioAssay (NCI).
This is part of a sample that, as a whole, favours compounds with a hit. Of some 79,000 tested, about 15% had one in any assay. Cut-off read from the data, not from the text of the source: active = growth inhibition above about 70%; inactive = the rest.

Tests used:
[1] = NCI Yeast Anticancer Drug Screen. Data for the rad50 strain (AID 155);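 note: 0% = growth of vehicle-only cultures of the same strain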; conditions: S. cerevisiae rad50 strain growth inhibition, active compounds read high; at 50.0 µM unless noted
Summary of the method: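 DNA repair mutant yeast, compound exposure, growth read-out; inhibition is taken relative to vehicle.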

[2] = NCI Yeast Anticancer Drug Screen. Data for the mec2-1 strain (AID 157); conditions: S. cerevisiae mec2-1 strain, active compounds read high; at 50.0 µM unless noted
Summary of the method: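 Strain: mec2-1 (DNA repair/cell cycle alteration). Compound exposure, then growth measured; inhibition expressed relative to vehicle.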

[3] = NCI Yeast Anticancer Drug Screen. Data for the sgs1 mgt1 strain (AID 161);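 note: 0% = growth of cultures given vehicle only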; conditions: S. cerevisiae sgs1 mgt1 strain, active compounds read high; at 50.0 µM unless noted
Summary of the method: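 Read-out: growth inhibition vs vehicle controls. Cells: mutant yeast strain deficient in DNA damage repair.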

[4] = NCI Yeast Anticancer Drug Screen. Data for the cln2 rad14 strain (AID 165);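 note: 0% = growth equal to vehicle treated cultures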; conditions: S. cerevisiae cln2 rad14 strain, active compounds read high; at 50.0 µM unless noted
Summary of the method: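 Compounds are applied to the cln2 rad14 yeast strain, and growth is then compared with that of vehicle-treated cultures to give inhibition.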

[5] = NCI Yeast Anticancer Drug Screen. Data for the bub3 strain (AID 167); conditions: S. cerevisiae bub3 mutant strain, active compounds read high; at 50.0 µM unless noted
Summary of the method: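 In this screen, a yeast mutant lacking normal mitotic checkpoint function is challenged with compound. Relative growth versus vehicle gives the inhibition value.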

[6] = NCI Yeast Anticancer Drug Screen. Data for the mlh1 rad18 strain (AID 175); conditions: S. cerevisiae mlh1 rad18 strain growth inhibition, active compounds read high; at 50.0 µM unless noted
Summary of the method: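 Read-out is yeast growth inhibition, calculated against vehicle-only controls. The compound was applied to a strain engineered with DNA damage repair alterations.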

Measured: growth inhibition

CC(=O)N1CCC(/C(C)=N/O)CC1
inactive: [1] 4.9% | [2] -10.1% | [3] -12.6% | [4] -33.8% | [5] -13.8% | [6] 0.45%

c1ccc(CNc2nn[nH]n2)cc1
inactive: [1] 2.65% | [2] 5.1% | [3] -5.9% | [4] -20.6% | [5] 4.2% | [6] 9%

Cc1ccc2c(c1)C(C(=O)N[C@@H]1C(=O)N3[C@@H]1SC(C)(C)[C@@H]3C(=O)O)OCCC2 (some centres undefined)
inactive: [1] -5.1% | [2] -12.3% | [3] 16.2% | [4] 2.45% | [5] 0.65% | [6] -68.4%

Cc1cc(=O)[nH]c(NNC(C#N)c2cccc([N+](=O)[O-])c2)n1 (centres undefined)
inactive: [1] -18.5% | [2] -11.1% | [3] -31.1% | [4] -12.8% | [5] -7.4% | [6] -39.5%

O=C(O)c1cccc(OCCO)c1
inactive: [1] -10% | [2] -11.2% | [3] -35.8% | [4] -26.4% | [5] -17.9% | [6] -29.9%

COc1ccccc1NC(=O)C1=C(C)NC(C)=C(C(=O)Nc2ccccc2OC)C1c1ccc(C)cc1
inactive: [1] 12.7% | [2] -10.3% | [3] 3.75% | [4] 12.1% | [5] 12.3% | [6] -0.85%

COc1ccc2c(c1)[n+](=O)c(C(=O)C/C(=N/NC(=O)c1ccccc1O)C(=O)Nc1ccc(Cl)c(C(F)(F)F)c1)c(C)n2[O-]
inactive: [1] 25.1% | [2] 9.4% | [3] 14.5% | [4] 8.75% | [5] 34.2% | [6] 1.35%

CC(C)CCC[C@@H](C)[C@H]1CC[C@H]2[C@@H]3CCC4=CC(=O)NCC[C@]4(C)[C@H]3CC[C@]12C
inactive: [1] 12.8% | [2] -3.25% | [3] 34.6% | [4] 27.2% | [5] -9.35% | [6] 15.9%

CC(=O)NCCc1ccccc1
inactive: [1] -18.2% | [2] 20.9% | [3] 3.2% | [4] -19.3% | [5] 10% | [6] -0.1%

Nc1c(F)cc(I)cc1F
inactive: [1] -3.95% | [2] 2.15% | [3] -2.2% | [4] -43% | [5] 10.2% | [6] 1.35%

CC1CCC(c2ccccc2)(c2ccccc2)C1=O (centres undefined)
inactive: [1] 11.8% | [2] -1.8% | [3] -2.5% | [4] -15% | [5] -1.15% | [6] -2.25%

O=S(=O)(O)c1cc(Nc2ccnc3ccccc23)c2c(S(=O)(=O)O)cc(S(=O)(=O)O)cc2c1
inactive: [1] 15.1% | [2] 24.3% | [3] 4.25% | [4] 12.2% | [5] 10.2% | [6] 19.8%

NCCCC(=S)S
inactive: [1] -4.35% | [2] 12.6% | [3] -0.75% | [4] 12.8% | [5] 13.8% | [6] 13.4%

CC(=O)NC(CCCCNC(=O)N(CCCl)N=O)C(=O)NCc1ccccc1 (centres undefined)
inactive: [1] 1.2% | [2] -1.15% | [3] 0.7% | [4] 14.7% | [5] -2.35% | [6] -1.85%

CCC(C)C(NC(=O)C1CSC(C)(C)N1C=O)C(=O)OC1CCCCC1 (centres undefined)
inactive: [1] 38.9% | [2] -13.2% | [3] 19.1% | [4] -13.2% | [5] -4.9% | [6] 9.55%

Oc1cc2c(cc1C(Nc1ncccn1)c1ccc3c(c1)OCO3)OCO2 (centres undefined)
inactive: [1] -0.4% | [2] 6.8% | [3] 12.8% | [4] -16.3% | [5] 19.4% | [6] 15.3%

CCNC(=O)c1ccccc1N=NN(C)C
inactive: [1] -1.15% | [2] 25.4% | [3] -0.65% | [4] 5.65% | [5] 5% | [6] 21.9%

CC1OCC(O)C(C(O)C(=O)CN(Cc2ccccc2)Cc2ccccc2)O1 (centres undefined)
inactive: [1] 10.2% | [2] 15.6% | [3] 8.65% | [4] 8.55% | [5] 5.75% | [6] 9.55%

COc1cc(/C=C/c2ccc(N(C)C)cc2)oc(=O)c1
inactive: [1] 21.5% | [2] 5.45% | [3] 26.6% | [4] 6.85% | [5] 5.65% | [6] 0.25%

COC1=C2C[C@H](C)C[C@H](OC)[C@H](O)[C@@H](C)/C=C(\C)[C@H](OC(N)=O)[C@H](OC)/C=C\C=C(/C)C(=O)NC(=C(/C=N/N3CCN(C)CC3)C1=O)C2=O
inactive: [1] 7.15% | [2] 0.05% | [3] -7.8% | [4] -8.75% | [5] 2.75% | [6] 18.8%

N/N=C1/CCN2CCCc3cccc1c32
inactive: [1] 11.2% | [2] 2.75% | [3] 1.25% | [4] -27.4% | [5] -19.4% | [6] 10.1%

CCC(=O)CC(=O)CCC(=O)Nc1ccc(Cl)cc1C
inactive: [1] -72.2% | [2] -15.4% | [3] -11.6% | [4] -55.2% | [5] -12.4% | [6] -9.55%

O=C(Cl)C(=O)c1c[nH]c2ccccc12
inactive: [1] 6.2% | [2] -1.95% | [3] -3% | [4] 1.65% | [5] -33.6% | [6] -12.5%

CC/C=N\N1C(N)=C(C#N)C(C#N)(C#N)C1CC (centres undefined)
inactive: [1] 6.05% | [2] 10.2% | [3] -18.9% | [4] 4.75% | [5] -12.8% | [6] -27.9%

CC(=O)CCOC(=O)c1cc([N+](=O)[O-])cc([N+](=O)[O-])c1
inactive: [1] 13.2% | [2] -4.1% | [3] 14.4% | [4] 2.6% | [5] 16.9% | [6] 3%

Cc1ccc(NC(=O)Oc2ccc(C(C)(C)C)cc2)cc1NC(=O)Oc1ccc(C(C)(C)C)cc1
inactive: [1] -14.4% | [2] -29.4% | [3] -6.35% | [4] -4.75% | [5] 10.7% | [6] -18.6%

OCC(O)COc1ccc(Cl)cc1 (centres undefined)
inactive: [1] -5% | [2] -12.8% | [3] -1.25% | [4] 2.05% | [5] 6.4% | [6] 9%

O.O.O=S(=O)(O)C(F)(F)F.[NH2-].[NH2-].[NH2-].[NH2-].[Ru+3]
inactive: [1] -17.8% | [2] 1.8% | [3] -27% | [4] -16.9% | [5] -27.4% | [6] -11.6%

COC(=O)OCCOC(=O)OC
inactive: [1] 3.15% | [2] 1.5% | [3] -8.45% | [4] 18.1% | [5] 15.3% | [6] 9.5%

O=C(O)c1cccc2c(=O)c3ccccc3oc12
inactive: [1] -13.9% | [2] -39.8% | [3] -16.9% | [4] 8.25% | [5] -32.4% | [6] 0.85%

COc1ccc(/C=C2\N=C(c3ccc([N+](=O)[O-])cc3)OC2=O)cc1OC
inactive: [1] -5.35% | [2] -2.75% | [3] -14.8% | [4] -15.5% | [5] 0.25% | [6] -17.1%

Cc1nc(C(Cl)(Cl)Cl)[nH]c(=O)c1SCCO
inactive: [1] 12.8% | [2] -15.7% | [3] -9.05% | [4] 10.1% | [5] -2.4% | [6] -6.35%

CCOC(=O)CN1C(=O)/C(=C2\SC(=S)N(CC(=O)OCC)C2=O)SC1=S
inactive: [1] 19.1% | [2] 9.95% | [3] 16.1% | [4] 7.7% | [5] -3.9% | [6] 9.4%

CCOc1c(N=Nc2cccc(Cl)c2)c(C)nn1C(N)=S
inactive: [1] 20.4% | [2] 3.35% | [3] 9.65% | [4] -25.1% | [5] -15.5% | [6] 19.4%

Cc1cccc2ccc(-c3cc4ccccc4s3)nc12
inactive: [1] -5.95% | [2] -15.1% | [3] -3.1% | [4] -87.6% | [5] -10.2% | [6] -21.1%

CC1(C)OC2COC(OCc3ccccc3)C(OCc3ccccc3)C2O1 (centres undefined)
inactive: [1] 17.4% | [2] 8.1% | [3] 26.8% | [4] 7.35% | [5] -8.7% | [6] 19%

CC(=O)OC1CCC2(C)C(CCC3(C)C2C(=O)C=C2C4CC(C)(C(=O)O)CCC4(C)CCC23C)C1(C)C (centres undefined)
inactive: [1] -3.8% | [2] -9.5% | [3] -13% | [4] -4.25% | [5] -5.75% | [6] -8.5%

S=c1sc2c(s1)SCCCCSCCCCSc1sc(=S)sc1SCCCCSCCCCS2
inactive: [1] 13.3% | [2] 8.6% | [3] 1.1% | [4] 16.1% | [5] 6.75% | [6] -29.4%

CC12CCC(CC1(Cl)Cl)C2 (centres undefined)
inactive: [1] 9.75% | [2] -5.8% | [3] 21.1% | [4] 14.3% | [5] 4.7% | [6] 26.9%
